Screening results: PubChem, National Center for Advancing Translational Sciences (NCATS)
Gal4-VP16 FLuc: Gal4-VP16 reporter inhibition counter-screen; Drosophila S2 Gal4-VP16 UAS-luciferase, luminescence, 20 h; Potency, µM (series often up to 53.6 µM), for the others: at the highest dose activity, negative = inhibition, usual class: inhibitors; 310,000 tested, 3.5% active; AID 2546;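 further: Gal4-VP16 expression switched on by copper sulfate through the metallothionein promoter; potency means the concentration at half of the fitted maximal effect; nearly all actives have a fitted effect of over 50% in size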
RORgamma inh: inhibitors of mouse ROR gamma transcriptional activity | Potency, µM (doses to about 53.6 µM), for inactives: at the top dose activity change, negative = inhibition, usual class: inhibitors | 310,000 tested, 5.4% active | Drosophila S2 Gal4-RORgamma UAS-luciferase reporter, 20 h | AID 2551; further: potency means the concentration at half of the fitted maximal effect; nearly all actives have a fitted effect of over 60% in size
Target sequence (P51450 whole entry, looked up, the tested form may be a part): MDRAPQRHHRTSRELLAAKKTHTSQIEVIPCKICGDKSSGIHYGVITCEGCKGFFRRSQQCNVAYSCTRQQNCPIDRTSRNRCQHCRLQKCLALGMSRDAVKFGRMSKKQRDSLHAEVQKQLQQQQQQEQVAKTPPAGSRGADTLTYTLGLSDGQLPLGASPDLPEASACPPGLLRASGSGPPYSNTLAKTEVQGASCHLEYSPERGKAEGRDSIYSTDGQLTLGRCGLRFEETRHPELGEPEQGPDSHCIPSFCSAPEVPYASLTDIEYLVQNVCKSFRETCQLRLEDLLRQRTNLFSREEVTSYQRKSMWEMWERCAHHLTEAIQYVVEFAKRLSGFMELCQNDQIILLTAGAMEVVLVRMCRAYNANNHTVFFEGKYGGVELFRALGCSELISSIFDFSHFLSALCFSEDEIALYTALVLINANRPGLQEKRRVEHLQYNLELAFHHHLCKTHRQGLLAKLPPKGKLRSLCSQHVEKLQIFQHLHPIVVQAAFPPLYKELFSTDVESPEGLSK
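Schneider cells (Drosophila), stable Gal4 DBD–ROR gamma + UAS-luc; 1 hr cmpd preincubation; Cu2+ induction 700 uM final; 20 hr ambient; luminescence.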
ELG1 repair inh: ELG1-dependent DNA repair inhibition; HEK293T ELG1-luciferase reporter, luminescence, 16 h; DNA damage induced by 5-fluorouridine; Potency, µM (top dose mostly 46.1 µM), without a hit: at the top dose activity change, negative = inhibition, actives largely listed as inhibitors; 330,000 tested, 2.3% active; AID 504467; further: potency means the concentration at half of the fitted maximal effect; nearly all actives have a fitted effect of over 55% in size
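Overnight (16 hr) co-exposure of 2,000 cells/well to 5-fluorouridine and compound at 37 °C preceded detection. Luciferase was quantified via ONE-Glo luminescence; loss of signal denotes inhibition.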
Coupling enz: counter-screen for Giardia aldolase inhibitors: coupling enzyme system. activity change, negative = inhibition, % at 58.2 µM, hits read low. coupling enzyme system counterscreen, AmpLite Red fluorescence. 290,000 tested, 0.67% active; in the data active means activity change below about -30%
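Counterscreen of the coupled detection system alone, without aldolase: glyceraldehyde-3-phosphate coupling enzymes plus AmpLite Red readout. Compounds at 57.5 uM final, 10 min RT preincubation, 20 min RT reaction, fluorescence 525/598 nm.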
TSHR antag: antagonists of human thyroid stimulating hormone receptor; P16473; TSHR-expressing cells, TSH-stimulated cAMP HTRF, 2 h; hits give low values; activity change, negative = inhibition, % at 11.5 µM; 330,000 tested, 0.2% active; AID 504810;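 active means activity change below a set negative limit, meaning inhibition stronger than a set level, cut at about -70% in these data; inconclusive means activity change between two set negative limits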
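TSHR-expressing cells, 200/well, pre-treated with compound, then stimulated with EC80 TSH (4nM final) for 2 hours at 37 deg C. cAMP measured by competitive HTRF: anti-cAMP cryptate antibody in lysis buffer plus cAMP-d2, read after 30 minutes at room temperature.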
The depositor's hits bear a star; ? = inconclusive; / = no result given; [ ] = another dose, or the depositor's remark. An excerpt weighted towards active compounds, which were near 8% of everything screened. Unless noted, the call rests on the fitted dose curve; in most records, active means well fitted curve in the direction sought with a large enough effect; inconclusive means small, poorly fitted or top-dose-only effect, or another doubt; inactive means no such curve, though single readings can be large; an effect the other way counts as inactive or inconclusive. On the % scale 0 is the no-effect control and ±100 the full control effect.

SMILES	Gal4-VP16 FLuc	RORgamma inh	ELG1 repair inh	Coupling enz	TSHR antag
Cc1sc2ncn3cnnc3c2c1C	-9%	8%	?	0	20
COc1cc(/C=C/C(=O)c2ccc(O)cc2O)ccc1O	-24%	?	/	-1	/
COC1=C(Nc2ccccc2OC)C(=O)c2ccccc2C1=O	0%	-12%	?	-27	4
Cc1cc(Nc2ccccc2F)n2nc(C)nc2n1	-6%	-18%	12%	0	-3
Nc1c(C(=O)Nc2ccccc2)c2nc3ccccc3nc2n1-c1ccc(O)cc1	?	-44%	?	2	3
O=C(CNS(=O)(=O)c1cccc(Cl)c1)Nc1ccc(-c2nc3ccccc3s2)cc1	2µM*	-35%	?	0	-9
COc1ccc(CCNC(=O)c2ccc(CS(=O)(=O)Cc3cccc(C)c3)o2)cc1OC	-1%	2%	23µM*	/	-6
COc1cc2c(cc1OC)C(C)N(C(=S)NC(=O)c1ccccc1)CC2 (stereo unspecified)	2.2µM*	1.3µM*	?	2	-11
C=CCOc1c(Br)cc(CNc2ccc(NC(=O)C(C)C)c(OC)c2)cc1OC	-9%	-9%	-7%	-45*	-8
Cn1c(N)c(C(=O)CCl)c(=O)n(Cc2ccccc2)c1=O	?	-23%	21µM*	1	0
O=C(NC(=S)Nc1ccc(N2CCCCC2)cc1)c1ccco1	20µM*	7.1µM*	?	-2	-3
Cc1noc(C)c1-c1nc(N(C)C)c2ccccc2n1	2%	-27%	/	1	/
CC(=O)c1cn(CCOc2ccccc2C)c2ccccc12	4.5µM*	?	?	0	-43
Cc1ccccc1Cn1nc(C)c(NC(=O)C2c3ccccc3Oc3ccccc32)c1C	-19%	33%	1%	-1	14
Cc1cc(C(=O)CCl)c(C)n1-c1ccon1	?	8.9µM*	18%	0	0
O=C(Cc1csc(Nc2nc(=S)[nH]c3ccccc23)n1)N1CCN(c2cccc(C(F)(F)F)c2)CC1	7.1µM*	0.63µM*	?	3	-10
Cc1cc2nsnc2c(S(=O)(=O)N2CCN(C)CC2)c1C	-1%	-17%	10%	1	19
CCC(C)CC(C)CC(C)C(=O)/C=C(/O)C(C)CC(C)C/C=C/C(C)C(O)C(C)C(O)CC1CCC(C)(C)O1 (stereo unspecified)	?	2%	/	6	/
CCCCCC1(C)NC(=S)N(c2ccccc2)N1 (stereo unspecified)	?	?	7.3µM*	0	10
Cc1cccc(NC(=O)CSc2nc(C)nc3c2c(=O)n(C)c(=O)n3C)c1	0%	9%	-9%	3	6
COc1cc2c(cc1NC(=O)CSc1nnc(Cc3cccs3)n1Cc1ccco1)oc1ccccc12	-4%	-4%	23µM*	1	-6
Cc1cc2ncn(S(=O)(=O)c3ccc(S(=O)(=O)N4CCOCC4)cc3)c2cc1C	/	5%[0.365 µM]	-4%	2	2
O=C1[C@H]2[C@H]3[C@H](O)[C@H](O)C/C(=N/OC[C@@H](O)COCc4ccco4)[C@H]3CC[C@@H]2C(=O)N1Cc1ccccc1	0%[10 µM]	0%[10 µM]	/	-2	/
CCC(=O)c1ccc(OCC(=O)OCC(=O)c2cc(C)n(C)c2C)cc1	1.3µM*	0.89µM*	9%	/	10
O=C(N/N=C/c1ccccn1)c1ccc(Cl)cc1	2.5µM*	1.4µM*	?	-2	-5
SMILES	Gal4-VP16 FLuc	RORgamma inh	ELG1 repair inh	Coupling enz	TSHR antag
COc1ccc(Oc2ncc3ncc(=O)n(C)c3n2)cc1	-2%	1%	/	-4	/
S=c1[nH]nc(COc2ccc(Cl)cc2)n1-c1ccccc1	3.2µM*	4µM*	2%	5	-21
Cc1ccc(N=Cc2cc(Cc3ccccc3Cl)cc([N+](=O)[O-])c2O)c(O)c1	4.5µM*	6.3µM*	?	-29	-40
C=C(C)[C@H]1CC[C@]2(CO)CC[C@]3(C)[C@@H](CC[C@H]4[C@@]5(C)CC[C@@H](O)C(C)(C)[C@@H]5CC[C@@]43C)[C@H]12	2%[17 µM]	-15%[16.9 µM]	/	1	/
COC(=O)[C@@]1(Cc2ccc(OC)cc2)[C@H]2c3cc(C(=O)N(C)C)n(Cc4ccc(Cl)c(C(F)(F)F)c4)c3C[C@H]2CN1C(=O)c1ccccc1	2%	?	/	-1	/
CCOCC(=O)Nc1ccc([N+](=O)[O-])cc1Cl	16%	4%	16%	4	5
O=C(/C=C/c1ccccc1Cl)c1cccnc1	?	?	?	0	-18
CC(=O)Nc1ccc(-c2csc(N3CCC(C(N)=O)CC3)n2)cc1	/	/	/	/	-4
COc1ccc(Oc2nnc(-c3ccc(C)cc3)c3ccccc23)cc1	-4%	2%	11%	4	-5
COC(=O)N1C(C)=Cc2ccccc2C1C/C(C)=C/C(C)=O (stereo unspecified)	-9%	6%	/	0	/
Cc1ccc(NC2=C(NCCO)C(=O)c3ccccc3C2=O)cc1	14%	14%	-1%	-48*	-3
CCOc1ccc(C(=O)CCC(=O)N2CCN(c3ccc(O)cc3)CC2)cc1	/	/	3%	/	25
Cc1nnnn1/C(=C\c1ccccc1)C(=O)OCC(=O)NC(C)(C)C	20µM*	13µM*	16µM*	4	9
Cc1cnc(CNc2ncnc3ccc(-c4c(C)noc4C)cc23)cn1	-30%	?	/	-1	/
CC(C)CNc1nc(C#N)nc(Nc2ccccc2)n1	-19%	/	/	1	/
COc1ccccc1N1CCN(C(=O)c2cccc(S(=O)(=O)N3CCCCCC3)c2)CC1	/	/	13µM*	/	-3
Cc1ccc(S(=O)(=O)NCCNS(=O)(=O)c2ccc(C)cc2)cc1	3%	1%	?	0	-83*
O=C(Cc1ccc(F)cc1)NC1CCS(=O)(=O)C1 (stereo unspecified)	/	/	17%	/	22
Cc1ccc(C)c(/C=N/Nc2ccccn2)c1	0%	10µM*	12%	0	-9
CN(C)C(=O)c1cc(C(=O)c2ccc(F)cc2C(F)(F)F)c[nH]1	-6%	?	8.2µM*	-9	-7
COc1cc2c(cc1OC)C(C)N(C(=S)Nc1ccccc1)CC2 (stereo unspecified)	-14%	?	-3%	2	-2
COc1ccc(C(=O)NCC(=O)N2CCNC(=O)C2)cc1OC	1%	-10%	?	-2	7
NS(=O)(=O)c1ccc(NC(=S)NC2CCCCC2)cc1	4%	6%	1%	-11	12
c1ccc(-c2nc(NCC3CCCO3)c3oc4ccccc4c3n2)cc1 (stereo unspecified)	9%	-17%	16µM*	-1	50
